Experimental data reported in PubChem BioAssay (NCI).
Where “and” joins values, the source holds several entries; their conditions need not be identical. Identical values can stand only once. The panel holds about 83,000 compounds, 20% with a hit somewhere; the sample as a whole holds those more often.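 Interpretation: 100, growth as untreated; towards 0, rising growth inhibition; 0, no net growth; 0 to -100, cell death. Compounds scoring below 10 were considered active.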 More than one record can exist for a structure, and the calls need not agree. Calls of active or inactive are those of the source.

tested on: MDA-MB-468 breast; assay: NCI-60 one-dose screen, 48 h (100 = growth as untreated, 0 = no growth, -100 = all killed); conditions: 10 µM unless noted

Structure (SMILES) | growth
CC1=C(/C=C/C(C)=C/C=C/C(C)=C/C=N/NC(=S)NC(=S)N/N=C/C=C(C)/C=C/C=C(C)/C=C/C2=C(C)CCCC2(C)C)C(C)(C)CCC1 | 10.1% (inactive) and -26.7% (active)
Nc1n[nH]c2cccc(C#Cc3cccc(C(=O)Nc4ccc(Cl)c(C(F)(F)F)c4)c3)c12 | 74.4% (inactive)
O=C(O)c1cccc2c1Cc1cc([N+](=O)[O-])ccc1-2 | 113% (inactive)
Clc1ccc(OCc2nc(-c3ccccc3)n[nH]2)c(Cl)c1 | 99.1% (inactive)
c1cn2c(ccc3nc(-c4cn[nH]c4)c4c(c32)CCCC4)n1 | 42% (inactive)
COc1ccc(OC)c(Cn2cc3c(c2-c2ccccc2)CCc2cnoc2-3)c1 | 29.7% (inactive)
N#Cc1c(-c2ccc(Br)cc2)nc2c(N=Nc3ccc(S(N)(=O)=O)cc3)c(N)nn2c1N | 23.6% (inactive)
CC(=O)c1c(C)nc2ccccc2c1/C=C/c1ccc(F)cc1 | 46.1% (inactive)
COc1nc(N)nc2c1ncn2C1OC(CO)CC1O (stereo not given) | 98.5% (inactive)
Cc1c2c(c(C)c3c1oc1cc(O)ccc13)C(=O)N(CCN1CCCCC1)C2=O | 100% (inactive)
N=C(N)c1ccc(-c2ccc(-c3ccc(Cl)cc3)s2)s1 | -71.2% (active)
Cc1cc(C)cc(Nc2cc(C)nc3nc(C(F)(F)F)nn23)c1 | 25.5% (inactive)
COc1ccc(-c2nc3ccccn3c2-c2nc3ccc(Cl)cc3[nH]2)cc1 | 77.7% (inactive)
O=S(=O)(Nc1ccc(-n2cnc3cc(-c4ccc(O)cc4)ccc32)cc1)C1CC1 | 111% (inactive)
COc1ccc(-c2c[nH]c(C(=O)O)c2-c2cc(OC)c(OC)c(OC)c2)cc1 | 11.8% (inactive)
Nc1cc2c(cc1Cl)C(=O)c1ccccc1C2=O | 70.2% (inactive)
COc1cccc(-n2cc(-c3nc(Nc4cc(C)[nH]n4)c4ccccc4n3)nn2)c1 | 48.1% (inactive)
Oc1ccc(CCC2CCCC(CCc3ccc(OCCF)cc3)N2)cc1 (stereo not given) | 110% (inactive)
CCCC(=O)c1cccs1 | 96.9% (inactive)
COc1ccc(Cl)cc1NC(=O)c1c(NC(=O)C(F)(F)C(F)(F)F)sc2c1CCCCC2 | -16.9% (active)

Structure (SMILES) | growth
O=C(CSc1nc2ccccc2[nH]1)Nc1ccc(-c2nc3ccccc3s2)c(Cl)c1 | 26.5% (inactive)
CC[C@@H](C(=O)[C@@H](C)[C@@H](O)[C@H](C)[C@@H]1O[C@@H]([C@@H](CC)C(=O)ONC(=O)c2ccccc2O)CC[C@@H]1C)C1O[C@]2(C=CC(=O)[C@]3(CC[C@@](C)([C@H]4CC[C@](O)(CC)[C@H](C)O4)O3)O2)[C@H](C)C[C@@H]1C (stereo not given in full) | 16.4% (inactive)
C=CCn1c(SCC(=O)Nc2ccc(C(=O)/C=C/c3cc(OC)c(OC)c(OC)c3)cc2)nnc1-c1cc(-c2ccc(OC)cc2)nc2ccccc12 | 103% (inactive)
Cc1cn(-c2cc(C(=O)Nc3cccc(C#Cc4cccc5[nH]nc(N)c45)c3)cc(C(F)(F)F)c2)cn1 | 69.6% (inactive)
Nc1ccc(/C=N/Nc2ccnc3c(N)cccc23)c2cccnc12 | -38.4% (active)
Cc1cc(=O)oc2cc(Oc3nc(-c4cccs4)cn4c(-c5cccs5)cnc34)ccc12 | 54.7% (inactive)
CNCCNc1nc2ccccc2c2c(=O)c3cc(F)ccc3oc12 | 59.1% (inactive)
O=c1[nH]c2cc(Cl)c(Cl)cc2n2cc3ncccc3c12 | 0.904% (active)
O=C1Nc2ccc(C(=O)O)cc2/C1=N/c1nnc(Sc2ccccc2)s1 | 105% (inactive)
CCC(C)N(c1ccc(Cl)cc1)c1nc(-c2ccc(Br)cc2)cs1 (stereo not given) | 95.7% (inactive)
Cn1cc(-c2nc(N)nnc2-c2c[nH]c3ccc(Br)cc23)c2cc(F)ccc21 | 75.5% (inactive)
COc1cc2c3c(c4c5ccccc5[nH]c4c2c(OC)c1OC)C(=O)N(O)C3=O | 32.7% (inactive)
Cc1ccc(C2CC3c4ccccc4C2C2CCCCN32)cc1 (stereo not given) | -0.132% (active)
CC[C@H](CC[C@@H](C)[C@H]1CC[C@H]2[C@@H]3CC=C4C[C@@H](O)CC[C@]4(C)[C@H]3CC[C@]12C)C(C)C | 98.7% (inactive) and 91.8% (inactive)
Clc1ccc(CN2COc3c(ccc4cccnc34)C2)cc1Cl | -71.9% (active)
O=C(/C=C/c1ccc(C(F)(F)F)cc1)Nc1ccc(C=C2c3ccccc3C(=O)c3ccccc32)cc1 | 33.5% (inactive)
N/C(=N\c1nc2c(Br)cccc2s1)C(Br)Br | -58.8% (active)
O=C(Nc1ccc2ncsc2c1)c1csc(Nc2ccc3[nH]ncc3c2)n1 | 35.6% (inactive)
CC(C)=CCNc1ncnc2c1ncn2C1OC(CO)C(O)C1O (stereo not given) | -44.4% [1 mM] (active)
CCN(CC)CCCC(C)Nc1nc(-c2ccc(OC)cc2)nc2cc(Cl)ccc12 (stereo not given) | 34.8% (inactive)
